A selection: hits, their analogues and other compounds. The true share with any hit is near 4%.
KCC2 mod = modulators of human KCC2 chloride dependent transport | Q9H2X9 | KCC2 cells, thallium flux FluoZin-2 fluorescence | B-score of Tl+ flux slope (higher = more flux/activation; lower = inhibition) at 10 µM | 190,000 compounds, 2.2% hits | AID 1456;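 active = thallium flux slope and its plate-corrected score both differing from the plate sample mean at a set confidence after two filtering rounds, in either direction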;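 note: slope of fluorescence scaled to starting intensity during 10 to 20 s after thallium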
Target sequence (Q9H2X9 whole entry, looked up): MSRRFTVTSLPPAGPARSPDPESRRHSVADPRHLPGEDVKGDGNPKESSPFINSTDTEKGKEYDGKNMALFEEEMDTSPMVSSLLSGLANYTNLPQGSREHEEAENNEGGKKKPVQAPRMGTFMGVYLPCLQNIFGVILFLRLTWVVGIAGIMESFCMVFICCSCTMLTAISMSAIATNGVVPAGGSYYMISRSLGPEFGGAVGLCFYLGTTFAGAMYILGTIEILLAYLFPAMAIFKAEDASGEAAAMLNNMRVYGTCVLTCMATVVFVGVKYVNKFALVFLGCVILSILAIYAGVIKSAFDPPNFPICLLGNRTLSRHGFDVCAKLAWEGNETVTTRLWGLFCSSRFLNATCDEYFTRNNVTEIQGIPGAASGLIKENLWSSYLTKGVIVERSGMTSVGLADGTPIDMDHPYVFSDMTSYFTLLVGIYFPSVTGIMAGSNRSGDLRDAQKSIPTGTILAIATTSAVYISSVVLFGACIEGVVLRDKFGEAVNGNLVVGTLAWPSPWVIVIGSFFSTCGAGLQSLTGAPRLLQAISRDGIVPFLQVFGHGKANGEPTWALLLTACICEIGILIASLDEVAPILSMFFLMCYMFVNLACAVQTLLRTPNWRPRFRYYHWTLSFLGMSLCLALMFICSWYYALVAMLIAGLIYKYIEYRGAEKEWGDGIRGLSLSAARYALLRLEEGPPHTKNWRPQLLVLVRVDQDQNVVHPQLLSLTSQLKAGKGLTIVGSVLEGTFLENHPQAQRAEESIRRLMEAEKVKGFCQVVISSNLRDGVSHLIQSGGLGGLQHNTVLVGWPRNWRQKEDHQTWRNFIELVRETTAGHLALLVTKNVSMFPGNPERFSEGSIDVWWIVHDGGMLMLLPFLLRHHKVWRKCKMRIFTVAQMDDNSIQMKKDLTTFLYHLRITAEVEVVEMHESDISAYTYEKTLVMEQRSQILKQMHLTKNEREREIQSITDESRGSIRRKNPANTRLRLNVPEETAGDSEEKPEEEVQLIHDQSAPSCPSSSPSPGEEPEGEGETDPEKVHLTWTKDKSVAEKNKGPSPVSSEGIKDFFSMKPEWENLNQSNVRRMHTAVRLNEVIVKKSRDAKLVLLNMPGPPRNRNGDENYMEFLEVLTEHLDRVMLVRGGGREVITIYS
Arbovirus anti = blocks arbovirus infection; arbovirus infection cell-based antiviral screen; inhibition, % at 10 µM; 200,000 compounds, 0.37% hits; in the data active = inhibition above about 30%
ROMK primary = modulates human ROMK potassium channel activity; P48048; Tet-inducible ROMK, thallium flux fluorescence; actives lie on both sides; B-score at 10 µM; 130,000 compounds, 2% hits;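 active = signal ratio slope over the read window, or its plate-corrected B-score, at least 3 SD from the plate mean, either direction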;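 note: B-score of the F/F0 ratio slope over 7 to 12 s after thallium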
Measles CPE = protection of cells from measles virus | Measles virus-infected cells, CPE protection, absorbance | protection (pct of control), % at 4 µM | 140,000 compounds, 1.5% hits; in the data active = protection mostly above about 24%, no sharp cut-off; inactive = mostly below about 26%
HSV replic up = increases HSV replication in cells; HSV replication augmentation in cells, fold increase; maximum fold increase; 220,000 compounds, 0.005% hits; AID 1956; in the data active = maximum fold increase above about 1.5; inconclusive = no clear call, values can overlap the other calls; tested in PC3 cells
KCC2 secondary = KCC2 (human) modulation, secondary assay; shares compounds with KCC2 mod; HEK293-KCC2, thallium flux, FluoZin2 fluorescence; hits give high values; normalised thallium flux (F/F0 slope) at 10 µM; 3,700 compounds, 15% hits;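 active = thallium flux slope above the same plate's solvent-only control mean plus 3 SD; inconclusive = the two replicate wells disagree; inactive = no significant difference from solvent-only control wells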
KCC2 bumet counter = thallium flux despite bumetanide block in KCC2 cells, secondary assay 3 | shares compounds with KCC2 mod | HEK293-KCC2 + bumetanide/ouabain, thallium flux FluoZin2; hits give high values | normalized thallium flux at 10 µM | 3,700 compounds, 49% hits | AID 1714;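 active = thallium entry rate above the same plate's blocked-transporter control wells by more than 3 SD; inconclusive = the two repeat wells disagree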;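 note: raw slope of fluorescence over initial fluorescence between 10 and 20 s after thallium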
KCC2 secondary2 = confirmation of human KCC2 transport modulators; shares compounds with KCC2 mod; HEK293-KCC2, thallium flux FluoZin2 fluorescence; actives lie on both sides; F/F0 rise rate, 10–20 s post-thallium; normalized thallium flux at 10 µM; 3,700 compounds, 23% hits; AID 1715;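 active = thallium flux slope more than 3 SD above or below the plate's solvent-only control mean, mostly below; inconclusive = the two repeat wells disagreed; inactive = no significant shift from solvent-only controls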
HEK293 Tl flux = counter-screen for KCC2 modulators: effect in parental HEK293 cells; 3,700 compounds, 46% hits; thallium flux rate (normalised fluorescence) at 10 µM; thallium flux FluoZin2, ouabain; baseline-ratio fluorescence slope, 10–20 s after thallium; shares compounds with KCC2 mod;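 active = thallium flux rate significantly above the same plate's solvent-only control wells, beyond their mean plus 3 SD; inconclusive = the two replicate wells gave conflicting results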
KCC2 retest ouab = modulates human KCC2 on retest with ouabain; shares compounds with KCC2 mod; HEK293-KCC2, thallium flux FluoZin2 fluorescence; bidirectional: low = inhibitor, high = activator; raw Tl+ flux slope (below DMSO = inhibition, above = activation) at 10 µM; 3,700 compounds, 48% hits; AID 1717;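 active = thallium flux slope beyond 3 SD from same-plate DMSO control mean in most replicates, usually higher, sometimes lower; inconclusive = repeat tests gave conflicting results; inactive = no significant difference from controls in most replicates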;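 note: slope of initial-normalized fluorescence between seconds 10 and 20 after thallium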
HEK counter2 = acts in parental HEK cells, second KCC2 counter-screen. shares compounds with KCC2 mod. HEK293 parental, thallium flux FluoZin-2 fluorescence slope. thallium flux slope at 10 µM. 3,700 compounds, 33% hits;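 active = thallium flux slope above the same plate's solvent-control mean plus 3 SD in both duplicate wells; inconclusive = duplicate wells that disagreed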;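 note: run without ouabain in cells lacking the KCC2 cotransporter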
Large screens that a line does not name were inactive (follow-up assays come after a bar, where shown).

CCc1c(C)nc2ncnn2c1N1CCN(S(=O)(=O)c2ccc(OC)cc2)CC1	none (no result: Measles CPE)
Cc1nn(CCCC(=O)Nc2c(F)cc(F)cc2Br)c(C)c1[N+](=O)[O-]	none (no result: Measles CPE)
Cc1c(Cc2ccccc2)c(=O)oc2cc(OCc3ccc(C(=O)O)cc3)ccc12	KCC2 mod -4.23 (no result: Measles CPE) | KCC2 secondary inactive | KCC2 bumet counter inactive | KCC2 secondary2 inactive | HEK293 Tl flux 0.00625 | KCC2 retest ouab inconclusive | HEK counter2 inactive
CCN(Cc1cc2cc(C)ccc2[nH]c1=O)C(=O)c1cccc([N+](=O)[O-])c1	none (no result: Arbovirus anti, ROMK primary, Measles CPE)
Cc1nn(-c2ccccc2)nc1C(=O)c1c(C)[nH]n(-c2ccccc2)c1=O	KCC2 mod 11 (no result: Arbovirus anti, Measles CPE) | KCC2 secondary 0.015 | KCC2 bumet counter 0.029 | KCC2 secondary2 inactive | HEK293 Tl flux inconclusive | KCC2 retest ouab 0.034 | HEK counter2 inconclusive
O=c1c2cccnc2[nH]c(=S)n1CCC1=CCCCC1	KCC2 mod 68 (no result: ROMK primary) | KCC2 secondary 0.041 | KCC2 bumet counter 0.16 | KCC2 secondary2 0.051 | HEK293 Tl flux 0.074 | KCC2 retest ouab 0.085 | HEK counter2 0.047
CCOC(=O)N1CCN(C(=O)CSc2ccc(-c3ccccc3)nn2)CC1	KCC2 mod -4.2 (no result: Measles CPE) | KCC2 secondary inactive | KCC2 bumet counter inconclusive | KCC2 secondary2 0.028 | HEK293 Tl flux inactive | KCC2 retest ouab 0.014 | HEK counter2 inactive
Oc1cc2ccccc2cc1-c1n[nH]c(=S)n1Cc1ccco1	KCC2 mod 8.86 (no result: Measles CPE) | KCC2 secondary inactive | KCC2 bumet counter 0.0226 | KCC2 secondary2 inactive | HEK293 Tl flux 0.0131 | KCC2 retest ouab inconclusive | HEK counter2 inactive
COc1ccc(NC(=O)[C@@H]2CC=C[C@@H]3CCN(C4CCCCC4)C(=O)[C@@H]32)cc1	none (no result: KCC2 mod, Arbovirus anti, ROMK primary, Measles CPE)
CC(=O)Cc1nsc(NC(=O)c2ccc(Br)o2)n1	none (no result: ROMK primary)
Cc1c(O)ccc2c(O)c(NC(=O)c3ccc4c(c3)CCC(C)(C)O4)c(=O)oc12	none (no result: Arbovirus anti, ROMK primary, Measles CPE)
Cc1ccsc1/C=N/N1CCN(Cc2ccccc2)CC1	none (no result: Measles CPE)
O=C(OCC(=O)N1CCN(C(=O)c2ccco2)CC1)c1ccccc1	none (no result: Measles CPE)
Cc1nn(Cc2c(F)c(F)c(F)c(F)c2F)c(C)c1NC(=O)c1ccc(COc2ccccc2Cl)o1	KCC2 mod -6.4 (no result: ROMK primary, HSV replic up) | KCC2 secondary inactive | KCC2 bumet counter inactive | KCC2 secondary2 inactive | HEK293 Tl flux inactive | KCC2 retest ouab 0.015 | HEK counter2 inactive
c1ccc(OCc2nn3c(C4CCCCC4)nnc3s2)cc1	KCC2 mod -3.6 | KCC2 secondary inactive | KCC2 bumet counter inactive | KCC2 secondary2 0.024 | HEK293 Tl flux inconclusive | KCC2 retest ouab 0.013 | HEK counter2 inactive
Cc1nn2cc(-c3ccccc3)nc2[nH]c1=O	none (no result: ROMK primary)
c1ccc(-n2cnc3cc(NCc4ccncc4)ccc32)cc1	KCC2 mod -4.37 | KCC2 secondary inactive | KCC2 bumet counter inactive | KCC2 secondary2 0.0249 | HEK293 Tl flux inactive | KCC2 retest ouab inconclusive | HEK counter2 inactive
COCCNc1oc(-c2ccccc2Cl)nc1C#N	KCC2 mod -3.8 (no result: ROMK primary) | KCC2 secondary inactive | KCC2 bumet counter inactive | KCC2 secondary2 inactive | HEK293 Tl flux inactive | KCC2 retest ouab inactive | HEK counter2 inactive
CCOC(=O)C1=C(C)N(CCCC(=O)O)C(=O)NC1c1ccccc1Cl (centres undefined)	none (no result: KCC2 mod, Arbovirus anti, ROMK primary, Measles CPE)
Cc1nc(NCc2cccnc2)c2c3c(sc2n1)CC(C)CC3 (centres undefined)	KCC2 mod 59 (no result: Measles CPE) | KCC2 secondary 0.036 | KCC2 bumet counter 0.16 | KCC2 secondary2 0.038 | HEK293 Tl flux 0.097 | KCC2 retest ouab 0.087 | HEK counter2 0.034
COc1ccc(S(=O)(=O)Nc2ccccc2C(=O)Nc2nc(-c3ccc(F)cc3)cs2)cc1OC	KCC2 mod -6.21 | KCC2 secondary 0.00597 | KCC2 bumet counter inactive | KCC2 secondary2 inactive | HEK293 Tl flux inconclusive | KCC2 retest ouab 0.0122 | HEK counter2 inactive
Cn1cc(C(=O)C(=O)N2CCCc3ccccc32)c2ccccc21	KCC2 mod -4.4 (no result: Measles CPE) | KCC2 secondary inactive | KCC2 bumet counter inactive | KCC2 secondary2 0.024 | HEK293 Tl flux inactive | KCC2 retest ouab inactive | HEK counter2 inactive
O=C(CCn1nc(-c2ccccc2)c2ccccc2c1=O)NN1CCOCC1	none (no result: Measles CPE)
COc1cccc(NC(=S)NN=C2CCCCCC2)c1	KCC2 mod 39 (no result: Measles CPE) | KCC2 secondary 0.019 | KCC2 bumet counter 0.1 | KCC2 secondary2 inconclusive | HEK293 Tl flux 0.041 | KCC2 retest ouab 0.05 | HEK counter2 0.017
CCCOC(=O)c1ccc(NC(=O)c2nc3nc(C)cc(C)n3n2)cc1	none (no result: Measles CPE)
CC(C)CC1NC(=O)N(Cc2nc3ccccc3s2)C1=O (centres undefined)	none (no result: Arbovirus anti, ROMK primary, Measles CPE)
CCOC(=O)c1cc2c(=O)[nH]ccc2nc1C	KCC2 mod 13 (no result: ROMK primary) | KCC2 secondary inactive | KCC2 bumet counter inconclusive | KCC2 secondary2 inactive | HEK293 Tl flux inactive | KCC2 retest ouab inactive | HEK counter2 inactive
Cc1ccnc(NS(=O)(=O)c2ccc(NC(=O)CSc3nc(-c4ccccc4)cc(=O)[nH]3)cc2)n1	none (no result: Measles CPE)
O=C(NCc1ccco1)c1ccc(Br)c(S(=O)(=O)N2CCCCC2)c1	none (no result: KCC2 mod) | KCC2 secondary inactive | KCC2 bumet counter inactive | KCC2 secondary2 inconclusive | HEK293 Tl flux inactive | KCC2 retest ouab inactive | HEK counter2 inactive
O=C(NNC(=O)c1sccc1-n1cccc1)c1ccccc1	none (no result: ROMK primary)
O=C(Cn1cnc2c(nnn2Cc2ccc(F)cc2)c1=O)N1CCCc2ccccc21	KCC2 mod -3.97 | KCC2 secondary inactive | KCC2 bumet counter inactive | KCC2 secondary2 0.0246 | HEK293 Tl flux inactive | KCC2 retest ouab inactive | HEK counter2 inactive
CCOC(=O)c1c(C)[nH]c(C)c1C(=O)CSc1nc2ccccc2c(=O)n1-c1ccc(CC)cc1	KCC2 mod 3.98 | KCC2 secondary inactive | KCC2 bumet counter 0.0155 | KCC2 secondary2 inactive | HEK293 Tl flux inconclusive | KCC2 retest ouab inactive | HEK counter2 inconclusive
CCC(=O)N1CC(C)C(=O)Nc2ccccc21 (centres undefined)	none
O=c1[nH]ncc(NCc2ccc(Cl)cc2)c1Cl	none (no result: Measles CPE)
Cc1ccc2nc(-c3ccccc3)c(-c3ccccc3)nc2c1	none (no result: Measles CPE)
CN(C(=S)NC(=O)C1(C)CC1(Cl)Cl)c1ccccc1 (centres undefined)	KCC2 mod 5.1 (no result: HSV replic up) | KCC2 secondary 0.022 | KCC2 bumet counter 0.026 | KCC2 secondary2 inconclusive | HEK293 Tl flux 0.02 | KCC2 retest ouab 0.027 | HEK counter2 0.02
O=C(Cn1c(=S)[nH]c2ncccc2c1=O)NCCc1ccccc1	none (no result: Measles CPE)

Screens: PubChem, several laboratories
